Results: PubChem BioAssay (EPA / NIEHS)
The source made the active and inactive calls. The calls were made as follows: active = hit-call score of the fitted dose curve at least 0.9, where 1 is the maximum; inactive = score below 0.9.

These molecules were tested on Glutamate-cysteine ligase catalytic (GCLC), GCLC (gene 2729) (assay: LTEA_HepaRG_GCLC: Life Technologies and Expression Analysis (LTEA) Assay for Glutamate-cysteine ligase catalytic (GCLC) using HepaRG (AID 2283498)). Conditions: mRNA level, 48 h; actives raise or lower the signal.
Procedure: LTEA_HepaRG is a cell based, multiplexed-readout assay that uses HepaRG, a human liver cell line, with measurements taken at 48 hours after chemical dosing on a 96-well plate.LTEA_HepaRG_GCLC is one of 102 assay component(s) measured in the LTEA HepaRG cell culture assay. It is a marker of Oxidative Stress.Data from the assay component LTEA_HepaRG_GCLC was analyzed into 1 endpoint. This assay endpoint, LTEA_HepaRG_GCLC, was analyzed with bidirectional fitting relative to DMSO as the negative control and baseline of activity. Using a type of inducible reporter, measures of mRNA induction for gain or loss-of-signal activity can be used to understand regulation of transcription factor activity. To generalize the intended target to other relatable targets, this assay endpoint is annotated to the ligase intended target family, where the subfamily is C-N ligase.
A total of 1060 chemcials from the ToxCast library were tested in eight-point concentration-response experiments. Cell culture and cytotoxicity assays were conducted at Thermo Fisher Scientific's Custom Services facility (Madison, WI). A single lot of human HepaRG cells (Thermo Fisher Scientific, Frederick, MD) was used for the cell culture experiments. 96-well format collagen type I coated plates of human HepaRG cells were prepared using established methods. Briefly, cryopreserved HepaRG cells were thawed, plated at a density of approximately 100,000 cells/well in HepaRG Thaw, Plate, and General Purpose media (HPRG770, Thermo Fisher Scientific), and incubated for 48 hours. 0.5% DMSO was selected as vehicle control to balance the requisite need of DMSO in HepaRG cultures to maintain differentiation (for example, baseline metabolism, proportions of hepatocytes vs. cholangiocytes), while enabling further hepatic receptor pathway activation (for example, PXR and CAR) in response to chemical exposure. 48 hours after plating, the culture medium was replaced with HepaRG Serum-Free Incudtion Media. Cells were exposed to each test chemical in duplicate and maintained in CO2 incubators for another 48 hours. Chemical plates were thawed to room temperature and 200x concentrations of treatment groups were prepared. 8-point conentration-reponse curves were made with the highest exposure at 100 uM, followed by half-log dilutions, all in 0.5% DMSO. Each test plate contained variouse controls, induction positive controls (1mM phenobarbital), cytotoxicity positive controls ([…] aflatoxin B1), vehicle controls (0.5% DMSO), and total lysis controls (0.5% DMSO). Cell morphology images were taken using an Essen IncuCyte FLR automated microscope, with six 96-well plates imaged in about 24 minutes. Images were captured and exported and JPEG files. Spent culture media was transfered to black-well plates for the LDH assay, and remaining media was sorted at -80 C for later use. Cells were treated with RLT buffer and frozen until shipped for gene expression analysis. Total RNA was isolated from the cell suspension in 75 uL of Buffer RLT (Qiagen, Germantown, MD 20874) by Quintiles/Expression Analysis (Durham, NC) using a custom isolation procedure. Total RNA from each plate well was transferred to a preamplification plate. Fluidigm's 96.96 Dynamic ArrayTM (Fluidigm, Amsterdam, the Netherlands) technology was used for gene expression analyses by quantitative reverse transcription polymerase chain reaction (qRT-PCR, performed by Quintiles/Expression Analysis, Durham, NC)89. Standard TaqManTM Assays (Applied Biosystems/ThermoFisher Scientific, Foster City, CA) were used to assess the expression of 93 genes selected based on their selectivity and sensitivity to important hepatic receptors known to be modulated by environmental chemicals; importance in human hepatocyte functionality; and hepatotoxicity. […]

| SMILES | outcome | AC50 |
| --- | --- | --- |
| Clc1cccc(Cl)c1 | inactive | – |
| O=C(N[C@H]1CN2CCC1CC2)c1ccc2c(c1)OCCO2 | inactive | – |
| O=C(O)C1(c2ccc3c(c2)OC[C@H](Cc2ccc(-c4ccccc4)cc2)[C@H]3O)CCCC1 | – | 75.6 µM (active) |
| COc1ccccc1N | inactive | – |
| N#Cc1cccnc1 | inactive | – |
| Oc1c(Cl)cc(Cl)cc1Cl | inactive | – |
| Cc1cc(C)cc(C)c1 | inactive | – |
| Clc1cccc(Cl)c1Cl | inactive | – |
| CC(C)(C)c1ccccc1O | inactive | – |
| CN(C)C(=S)S | inactive | – |
| CC(C)O.CC(C)O.OCCN(CCO)CCO.OCCN(CCO)CCO.[Ti] | inactive | – |
| CCCCCCCCCCCCc1cccc(S(=O)(=O)O)c1 | inactive | – |
| OCCN(CCO)CCO | inactive | – |
| Oc1cc(Cl)c(Cl)cc1Cl | inactive | – |
